Values joined by “and” are separate entries in the source; they are usually repeats but may differ in a detail not shown here. Equal values may be shown once. Inconclusive results are not listed. For part of these data: Results with a measured potency or affinity are listed apart. Active and inactive are the calls of the source. Cut-off read from the data, not from the text of the source, unless noted: active = inhibition above about 80%; inactive = the rest.

A short description of experiment [1]: blockers of polyQ-driven CASP3 activation – cell-based (AID 1583). Particulars: polyglutamine-induced caspase-3 activation, cell assay; stronger effect = higher value;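 tested at 10 µM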.
Experiment [2] is described as follows: yeast 75Q aggregation reduction – 75Q-TubU reporter (AID 1593). Particulars: Yeast 75Q polyglutamine aggregation reporter.
Experiment [3] in a line: restoration of touch response, mutant HTT neurons – whole organism, C. elegans mechanosensory neurons, N-terminal huntingtin (AID 1599). The following applies: C. elegans polyQ-huntingtin mechanosensory neurons, stronger effect = higher value.
A short description of experiment [4]: blockers of cytochrome c efflux from mitochondria – biochemical, purified mitochondria (AID 1603).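 Note: mouse liver mitochondria challenged with calcium chloride; signal normalized to the plate average as 100%.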 Particulars: stronger effect = lower value.
Experiment [5] is described as follows: polyglutamine aggregate formation blockers (AID 1604). Particulars: polyglutamine-induced protein aggregation inhibition assay; stronger effect = higher value; tested at 2.5 µM.
Experiment [6] is described as follows: glutamate transport activators, MN-1 cells, MN-1 cell line (AID 1612).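 Note: tested at 1 µM final; 0% = mean of DMSO vehicle wells on each plate; positive means more glutamate uptake than control and negative means less.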 Particulars: MN-1 motor neuron cells, stronger effect = higher value.
Experiment [7] can be described thus: GFP-Q80 aggregate reduction, neuronal-like cells, cell-based, NGF-treated PC12, GFPQ80 (AID 1614).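 Note: lower means fewer inclusions and 0 means no inclusions at all.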 Particulars: PC12 NGF-treated GFP-polyQ80 inclusion reduction.
Experiment [8] in a line: 75Q-TubH aggregate inhibition, S. cerevisiae, yeast (AID 1616). Particulars: S. cerevisiae 75Q-TubH polyglutamine aggregation suppression; stronger effect = higher value.
Experiment [9] in a line: growth inhibition, single agents and combos, LFS_MB_1R, cell-based, cisplatin or BGB combos, synergistic combos for chromothripsis tumors (AID 1671452).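 Note: cells exposed for 96 hours before readout.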 Particulars: LFS_MB_1R medulloblastoma cells, stronger effect = higher value.
The nature of experiment [10]: growth inhibition, single agents and combos, CRL2098, cell-based, BGB or cisplatin IC20 combos, synergistic combos for chromothripsis tumors (AID 1671454).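 Note: cells exposed for 96 h before readout; 0% = vehicle DMSO and 100% = killing by high DMSO.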 The following applies: CRL2098 osteosarcoma cells, drug combinations, stronger effect = higher value.
A short description of experiment [11]: growth inhibition, single agents and combos, HD-MB03, cell-based, BGB or cisplatin IC20 combos, synergistic combos for chromothripsis tumors (AID 1671455; in the data active = inhibition above about 83%;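 note: 0% = vehicle DMSO and 100% = high DMSO as cytotoxic control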). Particulars: HD-MB03 medulloblastoma cells, stronger effect = higher value.
A short description of experiment [12]: growth inhibition, single agents and combos, UWB1.289, cell-based, BGB or cisplatin combos, synergistic combos for chromothripsis tumors (AID 1671456).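 Note: cells exposed to compound for four days; 0% = vehicle DMSO and 100% = killing by high DMSO.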 Particulars: UWB1.289 ovarian carcinoma cells, stronger effect = higher value.
Experiment [13] is described as follows: growth inhibition, single agents and combos, LFS_MB_2R, cell-based, cisplatin combos, synergistic combos for chromothripsis tumors (AID 1671457).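 Note: cells exposed to compound for four days before readout.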 Particulars: LFS_MB_2R medulloblastoma cells, stronger effect = higher value.
Experiment [14] is described as follows: UWB1.289_BRCA1 ovarian cancer growth, cell-based, BGB or cisplatin combinations (AID 1671459). The following applies: UWB1.289 BRCA1 ovarian carcinoma, drug combinations, stronger effect = higher value.
Experiment [15] can be described thus: drug combination toxicity in non-malignant astrocytes – cell-based, BGB or cisplatin IC20 combos, cytotoxicity control for chromothriptic childhood tumor combination screen (AID 1671460).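 Note: cells exposed to compounds for 96 hours before viability readout; 0% = vehicle and 100% = killing control.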 Particulars: Human astrocytes, viability inhibition, drug combinations, at 0.5 µM, stronger effect = higher value.
Experiment [16] has as its target ATP-dependent translocase ABCB1 (Homo sapiens) (UniProt P08183). Kind of experiment: P-glycoprotein substrate transport blockade – cell-based (AID 377; in the data active = fluorescence slope change above about 50%). The following applies: MDR1-expressing cells, fluorescent substrate accumulation slope; stronger effect = higher value; concentration not given here.
Where [17] appears, read: measured here: combination with cisplatin, at 0.5 µM.
The mark [18] stands for this setting: measured here: combination with cisplatin, at 5 µM.

Sequence of ATP-dependent translocase ABCB1 (Homo sapiens) (P08183 whole entry, looked up): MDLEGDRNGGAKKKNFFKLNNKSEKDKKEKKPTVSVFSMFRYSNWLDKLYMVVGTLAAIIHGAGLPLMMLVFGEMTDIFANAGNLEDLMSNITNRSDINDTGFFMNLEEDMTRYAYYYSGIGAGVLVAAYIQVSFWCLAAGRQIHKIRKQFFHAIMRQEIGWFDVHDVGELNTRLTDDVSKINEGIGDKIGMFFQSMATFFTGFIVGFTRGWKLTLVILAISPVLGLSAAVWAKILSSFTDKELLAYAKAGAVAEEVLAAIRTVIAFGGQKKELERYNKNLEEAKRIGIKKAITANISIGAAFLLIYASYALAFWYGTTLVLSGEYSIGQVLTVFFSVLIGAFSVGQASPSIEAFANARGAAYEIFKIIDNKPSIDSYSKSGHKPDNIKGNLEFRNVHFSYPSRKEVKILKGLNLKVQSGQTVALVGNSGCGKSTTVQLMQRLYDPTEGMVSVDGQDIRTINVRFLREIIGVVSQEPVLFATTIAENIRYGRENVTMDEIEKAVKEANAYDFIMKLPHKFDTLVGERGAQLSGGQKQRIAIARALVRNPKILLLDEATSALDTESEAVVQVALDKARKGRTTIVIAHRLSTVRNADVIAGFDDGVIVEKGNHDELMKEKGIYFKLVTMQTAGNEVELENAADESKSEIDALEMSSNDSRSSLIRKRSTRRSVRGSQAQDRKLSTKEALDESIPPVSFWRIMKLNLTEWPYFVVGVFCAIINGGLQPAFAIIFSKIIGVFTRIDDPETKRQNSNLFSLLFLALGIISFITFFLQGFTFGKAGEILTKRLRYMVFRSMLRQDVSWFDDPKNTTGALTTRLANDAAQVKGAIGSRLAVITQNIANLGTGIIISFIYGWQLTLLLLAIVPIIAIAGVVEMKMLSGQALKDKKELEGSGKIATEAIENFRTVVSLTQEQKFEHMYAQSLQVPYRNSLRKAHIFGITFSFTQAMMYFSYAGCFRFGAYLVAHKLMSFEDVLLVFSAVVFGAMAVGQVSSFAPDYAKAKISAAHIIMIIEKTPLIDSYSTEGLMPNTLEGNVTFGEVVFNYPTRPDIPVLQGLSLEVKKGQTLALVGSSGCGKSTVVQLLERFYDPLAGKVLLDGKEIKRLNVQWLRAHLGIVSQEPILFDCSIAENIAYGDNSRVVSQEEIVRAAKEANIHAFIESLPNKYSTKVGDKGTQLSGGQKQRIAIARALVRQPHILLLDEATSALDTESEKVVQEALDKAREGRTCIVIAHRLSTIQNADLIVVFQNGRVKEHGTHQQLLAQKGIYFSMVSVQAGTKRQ

Turning to `CC(=O)NC(Cc1ccccc1)C(=O)O` (stereo not drawn), in experiment [1], the inhibition was found to be 6.15%. The compound also yielded a score in experiment [2] of 1.35. In addition, the rescue above control in [3] was 4.38. The cytochrome c release ratio in [4] worked out at 0.42. This compound had an inhibition of aggregation in experiment [5] of 85.9%. In experiment [6], the glutamate uptake change came to 12.1%. In addition, in experiment [7], the inclusion score is 2. Also, the aggregation suppression score in experiment [8] is 1.23.
For `O=C(O)CN(CC(=O)O)Cc1cc2c(-c3ccccc3C(=O)O)c3cc(CN(CC(=O)O)CC(=O)O)c(=O)cc-3oc2cc1O`, in experiment [1], the inhibition was -215%. The compound also came in with a score in [2] of 1.05. In experiment [3], this compound returned a rescue above control of -5.14. The cytochrome c release ratio in experiment [4] is 0.86. For the same compound, in experiment [5], the inhibition of aggregation worked out at 0%. The glutamate uptake change in experiment [6] amounted to 13.5%. The compound also returned an inclusion score in [7] of 0. The compound also came in with an aggregation suppression score in [8] of 0.687.
`Nc1nc(Cl)nc2c1ncn2[C@@H]1O[C@H](CO)[C@@H](O)[C@@H]1F`: the inhibition in experiment [9] (at 0.5 µM) is -12.4% (inactive) and -0.15% (inactive); in experiment [9] (measured here: combination with BGB IC40, at 0.05 µM) it was -16.1% and -38.3%; in [9] (setting [17]) it was 76.7% and 60.5%; in [9] (setting [18]), 89.1% and 86.1%; in [10] (at 0.5 µM), 79.4% (inactive) and 75.9% (inactive); in experiment [10] (measured here: combination with BGB at IC20, at 0.5 µM) it was 67.5% and 66%. In addition, the inhibition was 88.5% and 80.9% in experiment [10] (measured here: combination with cisplatin at IC20, at 0.5 µM); 92.5% (active) and 92.1% (active) in experiment [11] (at 0.5 µM); 86.9% and 84.3% in experiment [11] (measured here: combo with BGB at IC20, at 0.5 µM); 96.9% and 97.4% in experiment [11] (measured here: combo with cisplatin at IC20, at 0.5 µM); 42.4% (inactive) and 38.2% (inactive) in experiment [12] (at 0.5 µM); -20.1% and -11.3% in experiment [12] (measured here: inhibition with BGB combination, at 0.05 µM). Moreover, the inhibition is -17.8% and -24.8% in [12] (measured here: inhibition with cisplatin combination, at 0.05 µM); 9.11% (inactive) and 33.6% (inactive) in experiment [13] (at 0.5 µM); 55% and 57.2% in [13] (setting [17]); 80.6% and 87.7% in experiment [13] (setting [18]); 76.8% and 56.9% in experiment [14] (BGB combination, concentration series, at 5 µM); 50.9% (inactive) and 49.8% (inactive) in [14] (at 0.5 µM). Moreover, the inhibition was 99% and 94.5% in experiment [14] (cisplatin combination, concentration series, at 5 µM); 68.3% (inactive) and 72.7% (inactive) in experiment [15]; 68.2% and 76% in experiment [15] (measured here: combo with BGB IC20); 58.4% and 59.2% in [15] (measured here: combo with cisplatin IC20).
`CC[C@@H](CO)NCCN[C@@H](CC)CO`: in experiment [1], the inhibition was -11.7%. In experiment [2], this compound gave a score of 1.09. In addition, the rescue above control in experiment [3] is 2.87. The cytochrome c release ratio in experiment [4] amounted to 1.07. The same compound returned an inhibition of aggregation in experiment [5] of 43.6%. Also, the glutamate uptake change in [6] was -22.3%. Further, the inclusion score in experiment [7] was 2. In experiment [8], this compound showed an aggregation suppression score of 1.18.
In the case of `COc1cc(N)c(Cl)cc1C(=O)NC1CCN(CCCOc2ccc(F)cc2)CC1OC` (stereo not drawn), the fluorescence slope change in experiment [16] is 62% (active).
As to `CC(=O)OCC(=O)[C@@]1(O)CCC2C3CCC4=CC(=O)CC[C@]4(C)C3[C@@H](O)C[C@@]21C` (stereo partly drawn), the inhibition in experiment [1] is 6.86%. The compound further showed a score in experiment [2] of 1.36. In experiment [3], the rescue above control is -8.68. Further, in experiment [4], the cytochrome c release ratio was 1.12. Moreover, the inhibition of aggregation in experiment [5] was 66.2%. In [6], the glutamate uptake change is 16.2%. Also, in [7], the inclusion score was determined as 2. In [8], this compound registered an aggregation suppression score of 0.966.
In the case of `CN(C)CCCOc1nn(Cc2ccccc2)c2ccccc12`, the fluorescence slope change in experiment [16] was 153% (active).
In the case of `CCN(CC)CCOc1ccc2c(c1)C(=O)c1cc(OCCN(CC)CC)ccc1-2`, the inhibition in [1] was -90.6%. The score in experiment [2] came to 1.3. The same compound came in with a rescue above control in experiment [3] of -4.59. The cytochrome c release ratio in experiment [4] was determined as 0.81. In experiment [5], this compound yielded an inhibition of aggregation of 63.2%. Also, the glutamate uptake change in experiment [6] came to 22.5%. Besides, the aggregation suppression score in experiment [8] was 1.61.

The values above are taken from PubChem BioAssay.
